# Measured values from publication PMC7862700, “An all-to-all approach to the identification of sequence-specific readers for epigenetic DNA modifications on cytosine”.
# How the values were obtained:
# Assay in all cases: DAPPL (digital affinity profiling via proximity ligation, sequencing); 10 mM Tris-HCl pH 7.5, 50 mM NaCl, 1 mM DTT, 4% glycerol, room temperature, 30 min; GST-TFs on glutathione beads, 16-mer random dsDNA library, 0.1% formaldehyde crosslink after washing; high values mean tight binding
# FEV = target: T1, FEV (Homo sapiens, UniProt Q99581 1-238); details: protein: recombinant; tags: N-terminal GST; dsDNA, one strand shown
# T1 sequence: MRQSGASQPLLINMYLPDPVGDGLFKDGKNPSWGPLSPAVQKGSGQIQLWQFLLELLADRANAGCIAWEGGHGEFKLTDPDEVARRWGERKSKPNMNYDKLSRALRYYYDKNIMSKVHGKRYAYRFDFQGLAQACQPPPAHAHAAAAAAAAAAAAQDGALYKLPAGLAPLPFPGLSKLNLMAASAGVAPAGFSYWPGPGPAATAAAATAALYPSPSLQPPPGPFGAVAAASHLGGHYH
# Method in brief: (§1)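 Pools were built from human transcription factors expressed in yeast as GST fusions, captured on glutathione beads and DNA-barcoded, along with a tag-only sample. Incubation with 200 nmole of a 16-mer random double-stranded DNA library lasted 30 min at room temperature in Tris/NaCl/DTT/glycerol buffer, and was followed by washing, 0.1% formaldehyde crosslinking, proximity ligation, PCR amplification and Illumina NextSeq500 sequencing. Binding signal is the quotient of each hexamer's read frequency for a factor and its frequency for the tag-only sample.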
# ETV5 = ETV5 (Homo sapiens, UniProt P41161 1-510); details: protein: recombinant; tags: N-terminal GST; dsDNA, one strand shown
# Method in brief: as §1
# HSF1 = HSF1 (Homo sapiens, UniProt Q00613 1-529); details: protein: recombinant; tags: N-terminal GST; chain copies: 3; dsDNA, one strand shown
# Method in brief: as §1
# SPIC = target: T2, SPIC (Homo sapiens, UniProt Q8N5J4 1-248); details: protein: recombinant; tags: N-terminal GST; dsDNA, one strand shown
# T2 sequence: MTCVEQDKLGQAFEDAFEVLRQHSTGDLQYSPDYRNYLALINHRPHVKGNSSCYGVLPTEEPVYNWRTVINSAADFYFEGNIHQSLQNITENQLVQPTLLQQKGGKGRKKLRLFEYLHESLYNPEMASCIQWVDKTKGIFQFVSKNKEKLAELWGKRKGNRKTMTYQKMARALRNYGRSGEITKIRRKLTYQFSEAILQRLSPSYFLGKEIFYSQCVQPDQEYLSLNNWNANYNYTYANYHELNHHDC
# Method in brief: as §1
# ELF4 = ELF4 (Homo sapiens, UniProt Q99607 1-663); details: protein: recombinant; tags: N-terminal GST; dsDNA, one strand shown
# Method in brief: as §1
# ELK4 = target: T3, ELK4 (Homo sapiens, UniProt P28324-2 1-405); details: protein: recombinant; tags: N-terminal GST; dsDNA, one strand shown
# T3 sequence: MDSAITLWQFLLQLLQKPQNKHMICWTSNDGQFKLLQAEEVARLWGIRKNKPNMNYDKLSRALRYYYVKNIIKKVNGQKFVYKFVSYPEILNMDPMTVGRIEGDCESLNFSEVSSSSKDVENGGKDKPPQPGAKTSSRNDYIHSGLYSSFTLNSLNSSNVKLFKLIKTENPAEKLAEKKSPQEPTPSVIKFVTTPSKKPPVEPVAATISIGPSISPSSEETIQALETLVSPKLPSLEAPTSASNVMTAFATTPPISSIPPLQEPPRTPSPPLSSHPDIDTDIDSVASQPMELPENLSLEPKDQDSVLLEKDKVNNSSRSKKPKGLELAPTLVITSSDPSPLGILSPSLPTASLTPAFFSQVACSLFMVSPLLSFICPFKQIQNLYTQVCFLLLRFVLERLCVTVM
# Method in brief: as §1
# ETV2 = target: T4, ETV2 (Homo sapiens, UniProt O00321 1-342); details: protein: recombinant; tags: N-terminal GST; dsDNA, one strand shown
# T4 sequence: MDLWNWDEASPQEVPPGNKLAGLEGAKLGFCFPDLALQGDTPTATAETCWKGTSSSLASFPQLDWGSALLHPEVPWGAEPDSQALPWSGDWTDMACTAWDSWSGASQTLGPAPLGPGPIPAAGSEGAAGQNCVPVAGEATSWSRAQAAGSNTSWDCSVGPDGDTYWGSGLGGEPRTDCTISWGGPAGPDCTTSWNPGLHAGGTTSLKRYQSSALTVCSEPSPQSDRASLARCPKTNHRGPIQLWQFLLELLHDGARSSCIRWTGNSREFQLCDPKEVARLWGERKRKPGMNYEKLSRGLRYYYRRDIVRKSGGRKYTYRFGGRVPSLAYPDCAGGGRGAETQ
# Method in brief: as §1
# ELF3 = target: T5, ELF3 (Homo sapiens, UniProt P78545 1-371); details: protein: recombinant; tags: N-terminal GST; dsDNA, one strand shown
# T5 sequence: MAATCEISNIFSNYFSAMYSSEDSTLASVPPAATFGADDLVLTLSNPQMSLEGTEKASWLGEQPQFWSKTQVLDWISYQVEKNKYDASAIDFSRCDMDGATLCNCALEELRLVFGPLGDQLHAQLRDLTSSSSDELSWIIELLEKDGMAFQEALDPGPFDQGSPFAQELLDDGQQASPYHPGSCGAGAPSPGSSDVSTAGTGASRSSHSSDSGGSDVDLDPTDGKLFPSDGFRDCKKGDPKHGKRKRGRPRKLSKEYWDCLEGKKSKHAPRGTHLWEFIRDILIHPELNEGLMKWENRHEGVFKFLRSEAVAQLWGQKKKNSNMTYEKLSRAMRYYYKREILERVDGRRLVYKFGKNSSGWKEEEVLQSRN
# Method in brief: as §1
# CRX = CRX (Homo sapiens, UniProt O43186 1-299); details: protein: recombinant; tags: N-terminal GST; dsDNA, one strand shown
# Method in brief: as §1
# ETV1 = ETV1 (Homo sapiens, UniProt P50549 1-477); details: protein: recombinant; tags: N-terminal GST; dsDNA, one strand shown
# Method in brief: as §1
# ERF = target: T6, ERF (Homo sapiens, UniProt P50548 1-548); details: protein: recombinant; tags: N-terminal GST; dsDNA, one strand shown
# T6 sequence: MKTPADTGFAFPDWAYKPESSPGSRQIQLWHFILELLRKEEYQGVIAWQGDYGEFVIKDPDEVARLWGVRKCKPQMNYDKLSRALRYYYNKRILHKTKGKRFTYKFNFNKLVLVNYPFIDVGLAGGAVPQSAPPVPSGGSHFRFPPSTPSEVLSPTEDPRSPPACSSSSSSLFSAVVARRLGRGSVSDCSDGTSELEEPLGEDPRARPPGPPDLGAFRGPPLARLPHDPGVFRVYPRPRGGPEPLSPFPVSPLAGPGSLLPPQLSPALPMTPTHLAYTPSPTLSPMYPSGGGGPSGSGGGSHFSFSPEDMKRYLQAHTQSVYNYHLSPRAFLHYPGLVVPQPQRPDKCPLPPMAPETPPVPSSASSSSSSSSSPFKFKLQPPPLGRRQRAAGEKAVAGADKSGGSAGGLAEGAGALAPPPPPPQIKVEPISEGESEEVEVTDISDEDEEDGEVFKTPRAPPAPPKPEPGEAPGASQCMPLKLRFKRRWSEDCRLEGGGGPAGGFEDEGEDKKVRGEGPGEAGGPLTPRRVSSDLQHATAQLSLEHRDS
# Method in brief: as §1
# ETV3L = target: T7, ETV3L (Homo sapiens, UniProt Q6ZN32 1-361); details: protein: recombinant; tags: N-terminal GST; dsDNA, one strand shown
# T7 sequence: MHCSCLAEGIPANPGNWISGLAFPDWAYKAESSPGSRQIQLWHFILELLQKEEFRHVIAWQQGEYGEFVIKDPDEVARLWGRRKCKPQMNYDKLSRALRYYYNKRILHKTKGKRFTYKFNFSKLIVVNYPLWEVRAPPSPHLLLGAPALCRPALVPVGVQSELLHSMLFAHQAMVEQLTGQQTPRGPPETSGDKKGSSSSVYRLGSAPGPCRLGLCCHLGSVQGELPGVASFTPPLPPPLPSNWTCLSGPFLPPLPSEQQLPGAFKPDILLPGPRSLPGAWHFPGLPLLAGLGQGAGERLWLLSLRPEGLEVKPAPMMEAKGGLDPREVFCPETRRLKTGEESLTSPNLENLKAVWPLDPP
# Method in brief: as §1
# ETS2 = target: T8, ETS2 (Homo sapiens, UniProt P15036 1-469); details: protein: recombinant; tags: N-terminal GST; dsDNA, one strand shown
# T8 sequence: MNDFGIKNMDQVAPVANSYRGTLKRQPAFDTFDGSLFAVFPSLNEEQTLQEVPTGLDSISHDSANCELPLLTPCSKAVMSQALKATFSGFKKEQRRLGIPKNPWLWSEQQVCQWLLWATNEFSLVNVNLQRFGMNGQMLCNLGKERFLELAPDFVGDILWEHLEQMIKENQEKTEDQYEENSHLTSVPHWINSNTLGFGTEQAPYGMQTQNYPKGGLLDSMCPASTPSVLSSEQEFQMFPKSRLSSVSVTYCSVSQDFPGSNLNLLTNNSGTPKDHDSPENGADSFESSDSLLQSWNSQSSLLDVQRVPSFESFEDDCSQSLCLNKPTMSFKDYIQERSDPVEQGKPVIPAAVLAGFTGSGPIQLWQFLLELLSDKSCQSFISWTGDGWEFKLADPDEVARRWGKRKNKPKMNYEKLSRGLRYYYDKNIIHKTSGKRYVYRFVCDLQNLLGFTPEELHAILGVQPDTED
# Method in brief: as §1
# SPDEF = target: T9, SPDEF (Homo sapiens, UniProt O95238 1-335); details: protein: recombinant; tags: N-terminal GST; dsDNA, one strand shown
# T9 sequence: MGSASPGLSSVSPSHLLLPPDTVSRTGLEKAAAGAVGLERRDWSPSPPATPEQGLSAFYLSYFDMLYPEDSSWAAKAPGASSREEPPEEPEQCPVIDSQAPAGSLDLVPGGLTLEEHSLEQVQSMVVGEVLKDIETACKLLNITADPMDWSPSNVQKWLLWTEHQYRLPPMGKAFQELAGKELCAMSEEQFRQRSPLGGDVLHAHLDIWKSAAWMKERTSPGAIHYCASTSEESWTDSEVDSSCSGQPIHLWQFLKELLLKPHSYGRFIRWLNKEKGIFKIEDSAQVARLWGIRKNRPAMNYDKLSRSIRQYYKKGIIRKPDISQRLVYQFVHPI
# Method in brief: as §1
# ETV7 = target: T10, ETV7 (Homo sapiens, UniProt Q9Y603 1-341); details: protein: recombinant; tags: N-terminal GST; dsDNA, one strand shown
# T10 sequence: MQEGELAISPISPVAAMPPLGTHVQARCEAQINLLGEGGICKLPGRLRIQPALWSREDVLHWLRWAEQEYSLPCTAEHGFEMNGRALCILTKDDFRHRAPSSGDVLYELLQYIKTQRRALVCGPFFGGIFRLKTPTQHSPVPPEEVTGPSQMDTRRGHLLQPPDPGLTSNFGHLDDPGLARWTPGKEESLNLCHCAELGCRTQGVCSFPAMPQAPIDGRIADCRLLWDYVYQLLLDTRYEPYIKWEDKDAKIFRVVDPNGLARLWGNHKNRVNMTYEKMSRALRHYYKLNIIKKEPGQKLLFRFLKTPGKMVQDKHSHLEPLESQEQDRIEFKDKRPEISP
# Method in brief: as §1
# ELF5 = target: T11, ELF5 (Homo sapiens, UniProt Q9UKW6-2 1-255); details: protein: recombinant; tags: N-terminal GST; dsDNA, one strand shown
# T11 sequence: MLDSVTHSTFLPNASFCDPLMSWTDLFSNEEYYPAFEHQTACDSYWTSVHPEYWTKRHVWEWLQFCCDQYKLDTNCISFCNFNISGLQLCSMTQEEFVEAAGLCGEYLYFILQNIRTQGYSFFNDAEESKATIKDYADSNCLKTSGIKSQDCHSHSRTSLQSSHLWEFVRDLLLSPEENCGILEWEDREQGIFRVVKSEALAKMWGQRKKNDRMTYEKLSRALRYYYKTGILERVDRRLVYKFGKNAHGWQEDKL
# Method in brief: as §1
# ETV3 = target: T12, ETV3 (Homo sapiens, UniProt P41162-2 1-143); details: protein: recombinant; tags: N-terminal GST; dsDNA, one strand shown
# T12 sequence: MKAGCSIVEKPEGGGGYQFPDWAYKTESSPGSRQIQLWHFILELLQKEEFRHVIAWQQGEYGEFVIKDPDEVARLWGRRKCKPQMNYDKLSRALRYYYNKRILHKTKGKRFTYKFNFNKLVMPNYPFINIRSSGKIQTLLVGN
# Method in brief: as §1
# ETV6 = ETV6 (Homo sapiens, UniProt P41212 1-452); details: protein: recombinant; tags: N-terminal GST; dsDNA, one strand shown
# Method in brief: as §1
# ETV6, sequence (P41212 whole entry): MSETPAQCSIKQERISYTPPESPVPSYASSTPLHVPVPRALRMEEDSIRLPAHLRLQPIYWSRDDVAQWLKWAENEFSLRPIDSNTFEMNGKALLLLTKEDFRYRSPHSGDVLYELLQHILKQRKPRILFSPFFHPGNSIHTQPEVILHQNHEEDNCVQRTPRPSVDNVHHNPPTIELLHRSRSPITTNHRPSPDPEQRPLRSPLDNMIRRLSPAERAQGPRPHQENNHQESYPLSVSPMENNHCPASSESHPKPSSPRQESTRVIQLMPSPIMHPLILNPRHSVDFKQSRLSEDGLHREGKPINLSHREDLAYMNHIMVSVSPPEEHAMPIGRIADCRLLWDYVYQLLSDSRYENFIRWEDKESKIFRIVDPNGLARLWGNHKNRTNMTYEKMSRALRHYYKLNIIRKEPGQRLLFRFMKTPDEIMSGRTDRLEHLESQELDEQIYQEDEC
# CRX, sequence (O43186 whole entry): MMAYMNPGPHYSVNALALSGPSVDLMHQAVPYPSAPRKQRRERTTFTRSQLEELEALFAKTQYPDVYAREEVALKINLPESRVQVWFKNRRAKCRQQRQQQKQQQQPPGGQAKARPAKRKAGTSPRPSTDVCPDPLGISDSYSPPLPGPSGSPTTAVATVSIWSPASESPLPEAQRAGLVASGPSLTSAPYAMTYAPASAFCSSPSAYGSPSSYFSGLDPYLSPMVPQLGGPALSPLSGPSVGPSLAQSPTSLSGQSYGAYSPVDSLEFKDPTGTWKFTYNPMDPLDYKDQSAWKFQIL
# ETV1, sequence (P50549 whole entry): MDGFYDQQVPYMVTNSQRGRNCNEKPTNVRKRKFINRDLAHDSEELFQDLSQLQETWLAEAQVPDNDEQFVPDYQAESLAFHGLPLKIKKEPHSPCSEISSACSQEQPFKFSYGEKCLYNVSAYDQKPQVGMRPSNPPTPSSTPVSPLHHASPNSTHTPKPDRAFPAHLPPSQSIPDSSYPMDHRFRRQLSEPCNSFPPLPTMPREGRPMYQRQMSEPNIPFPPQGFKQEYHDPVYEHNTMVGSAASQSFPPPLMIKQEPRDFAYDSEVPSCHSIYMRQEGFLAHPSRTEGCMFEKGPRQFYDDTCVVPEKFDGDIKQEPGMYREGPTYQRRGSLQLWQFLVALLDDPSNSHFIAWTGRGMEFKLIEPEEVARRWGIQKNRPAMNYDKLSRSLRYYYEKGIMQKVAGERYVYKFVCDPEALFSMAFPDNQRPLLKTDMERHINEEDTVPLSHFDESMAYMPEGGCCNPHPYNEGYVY
# HSF1, sequence (Q00613 whole entry): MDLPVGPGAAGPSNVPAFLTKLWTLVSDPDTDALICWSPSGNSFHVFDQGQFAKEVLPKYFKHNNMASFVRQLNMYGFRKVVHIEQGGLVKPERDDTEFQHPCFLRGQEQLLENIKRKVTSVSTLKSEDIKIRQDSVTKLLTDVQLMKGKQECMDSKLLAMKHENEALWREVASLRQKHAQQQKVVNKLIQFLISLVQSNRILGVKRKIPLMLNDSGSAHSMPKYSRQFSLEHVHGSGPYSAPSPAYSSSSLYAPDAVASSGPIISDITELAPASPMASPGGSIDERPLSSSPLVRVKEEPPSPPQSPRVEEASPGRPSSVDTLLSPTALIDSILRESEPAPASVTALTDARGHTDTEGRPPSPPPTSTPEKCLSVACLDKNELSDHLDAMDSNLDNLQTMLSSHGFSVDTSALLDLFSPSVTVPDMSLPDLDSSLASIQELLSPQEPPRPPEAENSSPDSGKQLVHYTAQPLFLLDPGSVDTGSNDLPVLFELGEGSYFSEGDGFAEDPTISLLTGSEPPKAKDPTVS
# ETV5, sequence (P41161 whole entry): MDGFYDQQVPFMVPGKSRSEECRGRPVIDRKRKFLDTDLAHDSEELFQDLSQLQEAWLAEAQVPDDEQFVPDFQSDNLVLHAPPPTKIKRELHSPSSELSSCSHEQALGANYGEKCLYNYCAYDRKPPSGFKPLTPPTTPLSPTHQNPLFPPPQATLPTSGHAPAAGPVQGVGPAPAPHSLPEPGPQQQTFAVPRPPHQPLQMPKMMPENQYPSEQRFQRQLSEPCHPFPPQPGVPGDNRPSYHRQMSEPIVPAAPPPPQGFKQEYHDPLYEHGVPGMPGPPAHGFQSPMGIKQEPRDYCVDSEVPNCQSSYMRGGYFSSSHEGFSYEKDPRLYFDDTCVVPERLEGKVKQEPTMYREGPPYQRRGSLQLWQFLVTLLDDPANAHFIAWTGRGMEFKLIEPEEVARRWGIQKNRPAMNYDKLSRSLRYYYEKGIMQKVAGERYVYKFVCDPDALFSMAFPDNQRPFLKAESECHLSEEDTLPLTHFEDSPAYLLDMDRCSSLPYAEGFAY
# ELF4, sequence (Q99607 whole entry): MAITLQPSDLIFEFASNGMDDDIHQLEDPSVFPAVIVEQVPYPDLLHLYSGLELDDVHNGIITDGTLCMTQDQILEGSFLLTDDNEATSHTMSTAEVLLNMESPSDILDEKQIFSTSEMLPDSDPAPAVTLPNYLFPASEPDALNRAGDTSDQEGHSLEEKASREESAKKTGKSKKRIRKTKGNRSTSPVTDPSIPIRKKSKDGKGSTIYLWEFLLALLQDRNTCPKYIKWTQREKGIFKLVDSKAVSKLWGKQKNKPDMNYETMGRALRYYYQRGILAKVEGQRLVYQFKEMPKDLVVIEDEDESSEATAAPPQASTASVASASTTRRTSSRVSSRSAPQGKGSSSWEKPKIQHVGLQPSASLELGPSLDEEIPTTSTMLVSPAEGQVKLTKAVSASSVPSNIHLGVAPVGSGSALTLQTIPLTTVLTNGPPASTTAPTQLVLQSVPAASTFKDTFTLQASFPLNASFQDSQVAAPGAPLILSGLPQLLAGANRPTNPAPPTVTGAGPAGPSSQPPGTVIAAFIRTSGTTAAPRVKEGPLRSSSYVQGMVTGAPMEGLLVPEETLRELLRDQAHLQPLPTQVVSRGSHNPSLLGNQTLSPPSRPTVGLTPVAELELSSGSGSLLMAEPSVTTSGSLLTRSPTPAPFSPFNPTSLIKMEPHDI
sequence,measurement,setting,value
ACATCT,binding signal,FEV,"1.29 fold enrichment (6-mer frequency, TF over GST control)"
same,binding signal,ETV5,"1.31 fold enrichment (6-mer frequency, TF over GST control)"
same,binding signal,HSF1,"1.36 fold enrichment (6-mer frequency, TF over GST control)"
same,binding signal,SPIC,"1.43 fold enrichment (6-mer frequency, TF over GST control)"
same,binding signal,ELF4,"1.29 fold enrichment (6-mer frequency, TF over GST control)"
same,binding signal,ELK4,"1.4 fold enrichment (6-mer frequency, TF over GST control)"
same,binding signal,ETV2,"1.29 fold enrichment (6-mer frequency, TF over GST control)"
same,binding signal,ELF3,"1.4 fold enrichment (6-mer frequency, TF over GST control)"
same,binding signal,CRX,"1.19 fold enrichment (6-mer frequency, TF over GST control)"
same,binding signal,ETV1,"1.32 fold enrichment (6-mer frequency, TF over GST control)"
same,binding signal,ERF,"1.24 fold enrichment (6-mer frequency, TF over GST control)"
same,binding signal,ETV3L,"1.24 fold enrichment (6-mer frequency, TF over GST control)"
same,binding signal,ETS2,"1.27 fold enrichment (6-mer frequency, TF over GST control)"
same,binding signal,SPDEF,"1.26 fold enrichment (6-mer frequency, TF over GST control)"
same,binding signal,ETV7,"1.49 fold enrichment (6-mer frequency, TF over GST control)"
same,binding signal,ELF5,"1.3 fold enrichment (6-mer frequency, TF over GST control)"
same,binding signal,ETV3,"1.17 fold enrichment (6-mer frequency, TF over GST control)"
same,binding signal,ETV6,"1.29 fold enrichment (6-mer frequency, TF over GST control)"
